# Measurements taken from the supplement of paper PMC8728848.
# Shown is part of a subset that was picked to be rich in the strongest signals.
# Columns and labels:
# Test in all cases: glycan array binding signal (z-score within array); higher = stronger binding
# Settings in all cases: glycan notation: IUPAC condensed, linker removed
# [1] = target: GlcNAc(a1-4)Gal(b1-4)GlcNAc(b1-3)Gal(b1-4)Glc
# Method in brief: (§1)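 The binding signal is a Z-score computed within each array. Data were drawn from 3228 arrays in the Consortium for Functional Glycomics database, restricted to those with a known protein sequence. Scores were averaged over arrays of the same protein sequence at different concentrations or buffers, and over linkers, and negative values can be taken as non-binding.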
# [2] = target: GlcNAc(a1-4)Gal(b1-4)GlcNAc(b1-3)Gal(b1-4)GlcNAc(b1-3)Gal(b1-4)GlcNAc
# Method in brief: as §1
# [3] = target: GlcNAc(a1-4)Gal(b1-4)GlcNAc(b1-3)Gal(b1-4)[Fuc(a1-3)]GlcNAc(b1-3)Gal(b1-4)[Fuc(a1-3)]GlcNAc
# Method in brief: as §1
# GlcNAc(b1-3)Man = target: GlcNAc(b1-3)Man
# Method in brief: as §1
# [4] = target: GlcNAc(b1-3)[GlcNAc(b1-6)]GalNAc
# Method in brief: as §1
# [5] = target: Man(a1-2)Man(a1-3)[Man(a1-2)Man(a1-6)]Man(a1-6)[Man(a1-2)Man(a1-2)Man(a1-3)]Man(b1-4)GlcNAc(b1-4)GlcNAc
# Method in brief: as §1
# Man(a1-3)[Man(a1-6)]Man = target: Man(a1-3)[Man(a1-6)]Man
# Method in brief: as §1
# [6] = target: Man(a1-3)[Man(a1-6)]Man(a1-6)[Man(a1-3)]Man
# Method in brief: as §1
# [7] = target: Neu5Ac(a2-3)Gal(b1-3)[Fuc(a1-4)]GlcNAc
# Method in brief: as §1
# [8] = target: Neu5Ac(a2-3)Gal(b1-3)[Fuc(a1-4)]GlcNAc(b1-3)Gal(b1-3)[Fuc(a1-4)]GlcNAc
# Method in brief: as §1
# [9] = target: Neu5Ac(a2-3)Gal(b1-4)GlcNAc(b1-2)[Neu5Ac(a2-3)Gal(b1-4)GlcNAc(b1-6)]Man(a1-6)[Neu5Ac(a2-3)Gal(b1-4)GlcNAc(b1-2)Man(a1-3)]Man(b1-4)GlcNAc(b1-4)GlcNAc
# Method in brief: as §1
# [10] = target: Neu5Ac(a2-3)Gal(b1-4)GlcNAc(b1-3)Gal(b1-4)[Fuc(a1-3)]GlcNAc
# Method in brief: as §1
# [11] = target: Neu5Ac(a2-3)Gal(b1-4)GlcNAc(b1-3)GalNAc
# Method in brief: as §1
# [12] = target: Neu5Ac(a2-3)Gal(b1-4)GlcNAc(b1-6)GalNAc
# Method in brief: as §1
# [13] = target: Neu5Ac(a2-3)Gal(b1-4)GlcNAc6S
# Method in brief: as §1
# [14] = target: Neu5Ac(a2-3)Gal(b1-4)[Fuc(a1-3)]GlcNAc
# Method in brief: as §1
# [15] = target: Neu5Ac(a2-3)Gal(b1-4)[Fuc(a1-3)]GlcNAc(b1-3)GalNAc
# Method in brief: as §1
# [16] = target: Neu5Ac(a2-6)Gal(b1-4)GlcNAc
# Method in brief: as §1
# [17] = target: Neu5Ac(a2-6)Gal(b1-4)GlcNAc(b1-3)Gal(b1-3)GlcNAc
# Method in brief: as §1
# [18] = target: Neu5Ac(a2-6)Gal(b1-4)GlcNAc(b1-6)[Gal(b1-3)GlcNAc(b1-3)]Gal(b1-4)Glc
# Method in brief: as §1
# [19] = target: Neu5Ac(a2-6)GalNAc(b1-4)GlcNAc
# Method in brief: as §1
# [20] = target: Neu5Ac9Ac(a2-3)Gal(b1-4)GlcNAc
# Method in brief: as §1
binder,measurement,setting,value
"ArathEULS3 (Arabidopsis thaliana), Q945P1 (protein) MEHHHQHHRHHQRDDGEDDRQSFGVPPPHVDAPPQPHGLYQSQPHFDPYAPTPQAPAPYRSETQFEPHAPPPYRSEPYFETPAPPPSFGHVSHVGHQSPNESYPPEHHRYGGYQQPSNSLLESHGDHSGVTHVAHHSSNQPQSSSGVYHKPDENRLPDNLAGLAGRATVKVYSKAEPNYNLTIRDGKVILAPADPSDEAQHWYKDEKYSTKVKDADGHPCFALVNKATGEAMKHSVGATHPVHLIRYVPDKLDESVLWTESKDFGDGYRTIRMVNNTRLNVDAYHGDSKSGGVRDGTTIVLWDWNKGDNQLWKIFPFILEQKLISEEDLNSAVDHHHHHH",glycan array binding signal (z-score),[1],-0.112
same,glycan array binding signal (z-score),[2],-0.273
same,glycan array binding signal (z-score),[3],3.11
same,glycan array binding signal (z-score),GlcNAc(b1-3)Man,-0.164
same,glycan array binding signal (z-score),[4],-0.203
same,glycan array binding signal (z-score),[5],-0.229
same,glycan array binding signal (z-score),Man(a1-3)[Man(a1-6)]Man,-0.26
same,glycan array binding signal (z-score),[6],-0.266
same,glycan array binding signal (z-score),[7],-0.211
same,glycan array binding signal (z-score),[8],-0.244
same,glycan array binding signal (z-score),[9],1.98
same,glycan array binding signal (z-score),[10],-0.229
same,glycan array binding signal (z-score),[11],-0.326
same,glycan array binding signal (z-score),[12],-0.302
same,glycan array binding signal (z-score),[13],-0.173
same,glycan array binding signal (z-score),[14],1.79
same,glycan array binding signal (z-score),[15],2
same,glycan array binding signal (z-score),[16],0.011
same,glycan array binding signal (z-score),[17],-0.157
same,glycan array binding signal (z-score),[18],-0.239
same,glycan array binding signal (z-score),[19],-0.302
same,glycan array binding signal (z-score),[20],-0.232
